Source: PubChem BioAssay (National Center for Advancing Translational Sciences (NCATS))
HPGD block = HPGD (human) dehydrogenase inhibition | purified HPGD, NADH fluorescence kinetic, PGE2 substrate | P15428 | Potency, µM, without a hit: top-dose activity change, negative = inhibition, most hits filed as inhibitors | 4.3% of 150,000 active; note: potency is the fitted concentration of half-maximal effect
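NADH formation kinetics: reaction with 30 uM PGE2 and 1 mM NAD+ (final), 20 nM enzyme, Tris-HCl pH 8 with Tween 20, after 15 min compound preincubation at room temperature. Fluorescence change, last versus first of five reads.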
PNC assembly inh = inhibitors of perinucleolar compartment assembly; PC3M PTB-GFP, PNC prevalence imaging, 16 h; stronger effect = lower value; activity change (PNC), negative = inhibition, % at 10 µM; 3.1% of 140,000 active; AID 2417;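 active = readout at or below -70, meaning at least 70% loss of cells showing the perinucleolar compartment, a nuclear body marking cancer cells; inconclusive = readout between -30 and a set limit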;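 note: plate controls were DMSO wells for no effect and camptothecin positive control wells for full effect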
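PC3M cells stably expressing PTB-GFP, 750–1000 cells/well, treated 16 h at 37 °C with compound (23 nl of library stock), in duplicate. After paraformaldehyde fixation and Hoechst stain, imaged at 20x; PNC prevalence scored by image analysis.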
12-hLO inh = blocks human 12-lipoxygenase activity; purified 12-hLO, xylenol orange hydroperoxide absorbance; 0.12% of 150,000 active; P18054; Potency, µM (titrated, usually from 57.1 µM), without a hit: at the highest dose activity change, negative = inhibition, most hits filed as inhibitors; active = well fitted inhibition curve with a large enough effect; inconclusive = small, poorly fitted or top-dose-only effect; note: potency is the fitted concentration of half-maximal effect; nearly all actives have a fitted effect of over 55% in size
Target sequence (P18054 whole entry, looked up): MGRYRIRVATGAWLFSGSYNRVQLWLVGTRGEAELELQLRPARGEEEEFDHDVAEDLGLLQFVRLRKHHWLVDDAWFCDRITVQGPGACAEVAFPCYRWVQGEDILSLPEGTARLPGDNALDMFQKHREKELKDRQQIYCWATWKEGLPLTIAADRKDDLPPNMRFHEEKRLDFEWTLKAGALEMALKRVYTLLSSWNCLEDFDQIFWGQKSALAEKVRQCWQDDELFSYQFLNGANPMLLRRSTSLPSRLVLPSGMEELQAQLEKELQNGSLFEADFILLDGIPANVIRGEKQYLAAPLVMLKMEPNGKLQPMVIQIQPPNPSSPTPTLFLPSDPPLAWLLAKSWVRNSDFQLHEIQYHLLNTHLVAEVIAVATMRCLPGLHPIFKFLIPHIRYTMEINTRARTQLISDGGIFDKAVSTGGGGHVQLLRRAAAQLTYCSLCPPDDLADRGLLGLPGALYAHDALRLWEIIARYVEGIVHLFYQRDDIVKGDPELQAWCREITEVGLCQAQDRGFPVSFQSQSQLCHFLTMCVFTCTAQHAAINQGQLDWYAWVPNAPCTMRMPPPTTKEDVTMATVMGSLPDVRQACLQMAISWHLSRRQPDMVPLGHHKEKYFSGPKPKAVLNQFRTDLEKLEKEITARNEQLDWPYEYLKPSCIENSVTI
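Hydroperoxide output read as Fe(III)-xylenol orange absorbance, 573-to-405 nm ratio, after 30 min reaction with 40 uM arachidonic acid. Enzyme: 150 nM purified human 12hLO, 15 min compound preincubation; 25 mM Hepes pH 7.0, room temperature.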
ALDH1A1 inh = ALDH1A1 (human) enzyme inhibition. 7.3% of 220,000 active. Purified ALDH1A1, NADH fluorescence, propionaldehyde substrate. P00352. Potency, µM (top dose mostly 75.3 µM), inactives show top-dose activity, negative = inhibition, most hits filed as inhibitors. AID 1030;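 note: potency is the fitted concentration of half-maximal effect; plate controls were no enzyme wells and a reference inhibitor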
LMNA splice mod = LMNA splicing modulation. 0.01% of 200,000 active. Potency, µM (highest dose often 46.1 µM), without a hit: top-dose ratio change, negative = inhibition, actives largely listed as inhibitors. HeLa LMNA splicing GFP/RFP minigene ratio, 48 h. AID 1487; active = well fitted inhibition curve with a large enough effect in the signal ratio, with a control signal flat, not every such curve was filed as active; inconclusive = small, poorly fitted or top-dose-only effect, or effect the other way, or a change in a side signal; the % refers to the signal ratio; note: potency is the fitted concentration of half-maximal effect
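S3 HeLa cells stably expressing lamin A-EGFP splicing minigene plus DsRed2, 600 cells/well, 48 h compound exposure at 37C. Laser-scanning cytometry; analysed as GFP (500-530 nm)/RFP (575-640 nm) total intensity ratio; 0.5% DMSO vehicle.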
The depositor's hits bear a star; ? = inconclusive; . = not tested or not shown; [ ] = another dose, or the depositor's remark. A selection: hits, their analogues and other compounds. The true share with any hit is near 10%. Unless noted, calls come from the whole dose curve; as a rule, active = well fitted inhibition curve with a large enough effect (not every such curve was filed as active); inconclusive = small, poorly fitted or top-dose-only effect, or another doubt; inactive = no such curve, though single readings can be large or run the other way. Unless noted, % is set by controls: 0 for no effect and ±100 for the full control effect.

SMILES | HPGD block | PNC assembly inh | 12-hLO inh | ALDH1A1 inh | LMNA splice mod
COc1ccc(Cl)cc1NC(=O)CN(C(=O)c1ccco1)C1CCCCC1 | -16% | 34 | -16% | 0.04µM* | ?
S=C(Nc1ccc(N2CCOCC2)cc1)Nc1ccc2nc(-c3ccco3)c(-c3ccco3)nc2c1 | ? | -21 | -14% | 7.1µM* | -13%
CCCCCCCCCCCCCCCC(=O)NCCc1c[nH]c2ccccc12 | . | . | . | 3% | .
Cc1cc(C)c2c(-n3cccc3)c(C(=O)O)sc2n1 | -21% | 31 | 0% | 22µM* | ?
CSCCC(NC(=O)c1ccc(Cl)cc1)C(=O)OCC(=O)c1ccc[nH]1 (stereo unspecified) | -8% | -119* | -7% | -6% | -1%
O=C(O)C[C@H](Cc1ccccc1)C(=O)O | -8% | . | -4%[11.4 µM] | -2%[13.5 µM] | .
COc1cccc(C(=O)CN2C(=O)C(C)(C)Oc3ccc(C(=O)N4CCCCCC4)cc32)c1 | 2.2µM* | 22 | -6% | ? | 1%
COc1ccc(OC)c(C2C(C(C)=O)=C(O)C(=O)N2CCN2CCOCC2)c1 (stereo unspecified) | -14% | 25 | 2% | ? | 8%
OCCOCCn1c2ccccc2c2ccccc21 | -14% | -139* | 5% | 2% | -7%
Cc1c(N(C)C)nc2ccccc2c1N | -6% | -25 | -9% | ? | 7%
CC(C)CNC(=O)O | -14% | . | 3%[11.4 µM] | -10%[13.5 µM] | .
COc1ccc(NC(=O)c2ccc(CNc3c(NC4CCCCC4)c(=O)c3=O)cc2)cc1OC | 18µM* | -24 | -2% | -13% | -2%
O=C1c2ccccc2S(=O)(=O)N1CC1CC(c2ccccc2Cl)=NO1 (stereo unspecified) | 14µM* | 14 | -6% | 13µM* | 0%
COc1ccccc1OCCn1cc(C(=O)c2ccco2)c2ccccc21 | ? | 27 | -15% | ? | -13%
Fc1cccc(F)c1-n1c(CN2CCCC2)csc1=S | . | . | . | 22µM* | 0%[46 µM]
c1ccc(-c2nnc(OCc3cccnc3)c3ccccc23)cc1 | . | . | . | 11% | -9%[46 µM]
CC(C)(C)C(=O)COc1ccccc1[N+](=O)[O-] | . | . | . | 20µM* | ?
CC1Cc2ccccc2N1C(=O)CSc1nc2ccc(NC(=O)COc3ccccc3)cc2s1 (stereo unspecified) | . | . | . | . | 10%[46 µM]
O=C(C1CCCN(S(=O)(=O)c2cccc3nonc23)C1)N1CCN(c2cccc(Cl)c2)CC1 (stereo unspecified) | -8% | 18 | 3% | -12% | ?
COc1ccc(C)cc1N(C)C(=O)c1sc2nc3n(c(=O)c2c1C)CCCCC3 | . | . | . | . | 16%[46 µM]
O=C(CCCn1c(SCc2cccc(F)c2)nc2ccccc2c1=O)NCC1CCCO1 (stereo unspecified) | . | . | . | 16µM* | .
CC1CN(C(=O)c2ccc(COc3ccc(C(C)C)cc3)o2)CC(C)O1 (stereo unspecified) | . | . | . | 28µM* | .
c1ccc(Cn2nnnc2C(c2cccs2)N2CCc3ccccc3C2)cc1 (stereo unspecified) | -12% | 27 | -11% | ? | -4%
O=C(c1cc2ccccc2c(=O)o1)N1CCCCCC1 | 18µM* | 3 | 15% | ? | 7%
O=C(Nc1ccc(Br)cc1)c1cc(S(=O)(=O)N2CCc3ccccc32)ccc1F | . | . | . | . | 5%[46 µM]
SMILES | HPGD block | PNC assembly inh | 12-hLO inh | ALDH1A1 inh | LMNA splice mod
O=C(NC1CCCCC1)c1cccs1 | 32µM* | -3 | 7% | -12% | -5%
C=CCn1c(SCC(=O)N2CCc3ccccc3C2)nc2ccccc2c1=O | -27% | 6 | 1% | 13µM* | 4%
CCN1C(=O)C(CC(=O)Nc2ccc(OC)cc2)N(CCCN2CCN(c3ccc(F)cc3)CC2)C1=S (stereo unspecified) | . | . | . | -12% | .
C=CCOC(=O)C(C(C)=O)C(NC(=O)OC)c1cccs1 (stereo unspecified) | . | . | . | 8%[13.5 µM] | .
CCOC(=O)c1c(NC(=O)c2cccnc2)sc(C)c1C | ? | 16 | 1% | ? | -3%
COc1ccc(C(=O)Nc2cccc(C(C)=O)c2)c(OC)c1OC | -8% | 43 | -3% | ? | 7%
Cc1cc(Nc2cccc(Cl)c2)nc(NCc2ccccc2)n1 | -8% | -94* | -10% | 4% | ?
COC(=O)c1nn(-c2ccc(OC)cc2)c(=O)c2c(N)sc(C)c12 | -27% | 44 | -2% | 7.9µM* | 2%
O=C(O)C(Cl)(c1ccccc1)c1ccccc1 | -4% | . | -2%[11.4 µM] | -10%[13.5 µM] | .
OC1C2COC(O2)[C@H](O)C1O (stereo partly specified) | -13% | . | 7% | 6% | -4%
COc1cccc([C@@H]2Oc3ccc(Br)cc3[C@H](O)[C@H]2O)c1 | -14% | . | . | -1% | .
COc1ccccc1CN1CCCC2(CCN(C(C)=O)CC2)C1 | -2% | . | -1% | -13% | .
O=c1[nH]cnc2c1nc(Cl)n2C1OC(CO)C(O)C1O (stereo unspecified) | -4% | . | 3% | -1% | 3%
CC(C)C(c1nnnn1Cc1ccccc1)N1CCc2ccccc2C1 (stereo unspecified) | -16% | -13 | -2% | 10µM* | 16%
CCOCC(=O)Nc1ccc2c(c1)OCCO2 | 14µM* | ? | -1% | ? | -3%
O=C(Nc1nccs1)c1cc(-c2ccco2)nc2ccccc12 | -30% | -89* | -1% | ? | ?
COc1ccc(/C=C2\SC(=S)N(Cc3cccnc3)C2=O)cc1C | -27% | ? | -3% | -2% | 5%
CCCOc1c(Cl)cc(/C=N/O)cc1OCC | 25µM* | -1 | -19% | ? | -2%
CC(=O)NCCc1c(Cc2ccccc2)[nH]c2ccccc12 | 14µM* | . | -7% | 2% | .
COc1ccc(N=c2oc3c(OC)cccc3cc2C(=O)NCc2ccco2)cc1OC | -15% | 15 | 5% | 0.35µM* | -1%
COC(=O)c1ccc(NC(=O)CCn2cccn2)cc1 | . | . | . | . | -5%[46 µM]
COCc1ccc([C@@H]2C[C@H]3CN(Cc4ccccc4C)C(=O)[C@]34CCCN24)o1 | . | . | . | 20µM* | .
Clc1ccccc1CSc1nc(NCCc2ccccc2)c2ccccc2n1 | . | . | . | . | -14%[46 µM]
Cc1cc(C)nc(N(C#N)Cc2ccccc2C)n1 | . | . | . | 7% | .
O=C(N/N=C/c1ccc(N2CCOCC2)s1)c1ccccc1Cl | . | . | . | 16µM* | ?
